Measurements from PubChem BioAssay (NCI).
Values joined by “and” are separate entries in the source; they are usually repeats but may differ in a detail not shown here. Equal entries are not always repeated. This is part of a sample that, as a whole, favours compounds with a hit. Of some 83,000 tested, about 20% had one in any assay.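 Cells were grown in 96-well plates and exposed to the test compound at a single concentration for 48 hours; results are reported as percent growth, with values below 10 considered active.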 Some structures have more than one record in an assay (separate samples or runs), and their calls can disagree. Active and inactive are the calls of the source.

Experiments:
Experiment in all cases: NCI-60 one-dose screen, 48 h (100 = growth as untreated, 0 = no growth, -100 = all killed)
Details in all cases: 10 µM unless noted
RPMI-8226 leukemia = test system: RPMI-8226 leukemia
OVCAR-5 ovarian = test system: OVCAR-5 ovarian
OVCAR-4 ovarian = test system: OVCAR-4 ovarian
SK-OV-3 ovarian = test system: SK-OV-3 ovarian
IGROV1 ovarian = test system: IGROV1 ovarian
OVCAR-3 ovarian = test system: OVCAR-3 ovarian
HS 578T breast = test system: HS 578T breast
NCI/ADR-RES ovarian = test system: NCI/ADR-RES ovarian
SR leukemia = test system: SR leukemia
OVCAR-8 ovarian = test system: OVCAR-8 ovarian

Measured: growth

CC(/C=N/N1C(=O)c2ccccc2C1=O)c1ccccc1 (stereo not given)
inactive: RPMI-8226 leukemia 97.9% | OVCAR-5 ovarian 103% | OVCAR-4 ovarian 112% | SK-OV-3 ovarian 108% | IGROV1 ovarian 98.6% | OVCAR-3 ovarian 113% | HS 578T breast 119% | NCI/ADR-RES ovarian 113%

CC1(C)C2CCC1(CS(=O)(=O)O)C(=O)C2 (stereo not given)
inactive: OVCAR-4 ovarian 95.1%

Nc1ccc(N=Nc2ccc(S(=O)(=O)O)cc2)cc1S(=O)(=O)O
inactive: SR leukemia 108% and 157% | RPMI-8226 leukemia 86.7% and 40.2% | OVCAR-5 ovarian 101% and 107% | OVCAR-4 ovarian 118% and 87.9% | SK-OV-3 ovarian 105% and 106% | IGROV1 ovarian 79.3% and 76.1% | OVCAR-3 ovarian 108% and 210% | HS 578T breast 83.7% and 88.9% | NCI/ADR-RES ovarian 95.6% and 99.4%

COC(=O)/C=C/c1cc(O)c2c(c1)C(C(=O)OC)C(c1ccc(O)c(O)c1)O2 (stereo not given)
inactive: RPMI-8226 leukemia 36% and 34.4% | OVCAR-5 ovarian 69.3% and 54.7% | OVCAR-4 ovarian 52.9% and 43.8% | SK-OV-3 ovarian 43.1% and 29.2% | IGROV1 ovarian 44.6% and 38.3% | HS 578T breast 33.2% and 44.9% | NCI/ADR-RES ovarian 18.3% and 15.8%
5.46% (active) and 10.8% (inactive): SR leukemia
active: OVCAR-3 ovarian -1.91% and 9.26%

Cn1c(=O)c2[nH]c(CCCCCCCCc3nc4ccccc4[nH]3)nc2n(C)c1=O
inactive: SR leukemia 43.5% and 45.4% | RPMI-8226 leukemia 52.2% | OVCAR-5 ovarian 106% and 91.2% | OVCAR-4 ovarian 23.5% and 50.2% | SK-OV-3 ovarian 95.4% and 94% | IGROV1 ovarian 100% and 85.9% | OVCAR-3 ovarian 88.1% and 66.6% | HS 578T breast 109% and 85.6% | NCI/ADR-RES ovarian 87.6% and 94.4%

O=C(N/N=C/c1ccc2c(c1)OCO2)c1ccncc1
inactive: SR leukemia 113% and 134% | RPMI-8226 leukemia 111% and 103% | OVCAR-5 ovarian 98.7% and 113% | OVCAR-4 ovarian 103% and 98.7% | SK-OV-3 ovarian 101% and 104% | IGROV1 ovarian 88.7% and 86.6% | OVCAR-3 ovarian 106% and 96.5% | HS 578T breast 103% and 102% | NCI/ADR-RES ovarian 101% and 106%

O=C1CCN(Cc2ccccc2)C(=S)N1
inactive: SR leukemia 65.4% and 101% | RPMI-8226 leukemia 94.5% and 102% | OVCAR-5 ovarian 106% and 101% | OVCAR-4 ovarian 100% | SK-OV-3 ovarian 101% | IGROV1 ovarian 92.4% and 91.5% | OVCAR-3 ovarian 123% and 103% | HS 578T breast 114% and 81.7% | NCI/ADR-RES ovarian 106% and 103%

CCCCCn1sc(=O)n(Cc2ccc(CNC(=O)C(C)c3ccc(CC(C)C)cc3)cc2)c1=O (stereo not given)
106% (inactive) and -83.2% (active): IGROV1 ovarian
90% (inactive) and -47.6% (active): OVCAR-4 ovarian
104% (inactive) and 1.27% (active): SR leukemia
99.8% (inactive) and -17.6% (active): NCI/ADR-RES ovarian
102% (inactive) and -75.4% (active): OVCAR-3 ovarian
inactive: SK-OV-3 ovarian 97.1% and 70.2%
103% (inactive) and -53.7% (active): OVCAR-5 ovarian
99.7% (inactive) and -24.6% (active): RPMI-8226 leukemia

OCc1ccccn1
inactive: SR leukemia 96.9% | OVCAR-8 ovarian 108% | OVCAR-5 ovarian 105% | OVCAR-4 ovarian 113% | SK-OV-3 ovarian 117% | IGROV1 ovarian 116% | OVCAR-3 ovarian 112% | HS 578T breast 106% | NCI/ADR-RES ovarian 109%

CCN(CC)CCOc1ccc2c(c1)C(=O)c1cc(OCCN(CC)CC)ccc1-2
inactive: SR leukemia 93% | OVCAR-5 ovarian 108% | OVCAR-4 ovarian 60.7% and 40.7% | SK-OV-3 ovarian 90% and 87.6% | IGROV1 ovarian 78.3% | OVCAR-3 ovarian 96.1% and 70.5% | HS 578T breast 97.8% and 91.7% | NCI/ADR-RES ovarian 69.7% and 70.8%
67.1% (inactive) and 7.54% (active): RPMI-8226 leukemia

CCN(CC)CCc1nc(-c2ccccc2)no1
inactive: RPMI-8226 leukemia 60.9% and 98.7% | OVCAR-8 ovarian 83.9% and 94.4% | OVCAR-5 ovarian 98.6% and 114% | OVCAR-4 ovarian 76.7% and 103% | SK-OV-3 ovarian 98.2% and 99.6% | IGROV1 ovarian 78.7% and 112% | OVCAR-3 ovarian 73.2% and 112% | HS 578T breast 98% | NCI/ADR-RES ovarian 89.8% and 99.4%

CC(=O)Nc1ccc2cc3ccc(NC(C)=O)cc3nc2c1
-13.4% (active) and 67.8% (inactive): SK-OV-3 ovarian
inactive: SR leukemia 72.3% | RPMI-8226 leukemia 54.5% and 94.8% | OVCAR-5 ovarian 89.2% and 63.4% | OVCAR-4 ovarian 87.1% and 98.3% | IGROV1 ovarian 85.8% and 101% | OVCAR-3 ovarian 85.8% and 99.2% | HS 578T breast 84.3% and 87.3% | NCI/ADR-RES ovarian 99.9% and 97.7%

O=C(Nc1cccc(Cl)c1)c1cc2ccccc2cc1O
active: RPMI-8226 leukemia -19.4% and -4.12% | SK-OV-3 ovarian -11.7% | NCI/ADR-RES ovarian 4.12% and 9.44%
23.4% (inactive) and 3.87% (active): SR leukemia
inactive: OVCAR-5 ovarian 97.2% and 56.4% | OVCAR-4 ovarian 29.7% and 10.1% | OVCAR-3 ovarian 18.5% and 14.7% | HS 578T breast 17.5% and 21.8%

N#CCCOc1ccccc1
inactive: SR leukemia 104% | RPMI-8226 leukemia 103% | OVCAR-5 ovarian 107% | OVCAR-4 ovarian 98.8% | IGROV1 ovarian 102% | OVCAR-3 ovarian 114% | HS 578T breast 99.5% | NCI/ADR-RES ovarian 112%

N#C/C(=C/c1c(O)ccc2ccccc12)C(N)=O
inactive: RPMI-8226 leukemia 88.2% | OVCAR-8 ovarian 105% | OVCAR-5 ovarian 105% | OVCAR-4 ovarian 92% | SK-OV-3 ovarian 92.6% | IGROV1 ovarian 93.4% | OVCAR-3 ovarian 90.1% | HS 578T breast 113% | NCI/ADR-RES ovarian 94.6%

Nc1ccn(C2OC(CO)C(O)C2O)c(=O)n1 (stereo not given)
inactive: SR leukemia 14.8% | OVCAR-4 ovarian 99.9% [middle of 4 runs] | IGROV1 ovarian 50.9% and 10.1% and 106%

COc1ccc(NC(=S)Nc2ccccn2)cc1
inactive: SR leukemia 90.5% | RPMI-8226 leukemia 93% | OVCAR-5 ovarian 97.7% | OVCAR-4 ovarian 110% | SK-OV-3 ovarian 98% | OVCAR-3 ovarian 97% | HS 578T breast 101% | NCI/ADR-RES ovarian 99.8%

CNC(=O)c1cc(Oc2ccc(NC(=O)Nc3ccc(Cl)c(C(F)(F)F)c3)cc2)ccn1
inactive: OVCAR-5 ovarian 16.6% and 15.4% | OVCAR-4 ovarian 26.2% and 25.2%
18.9% (inactive) and 3.16% (active): OVCAR-3 ovarian
active: RPMI-8226 leukemia -11.5% and -19.3% | IGROV1 ovarian -24.8% and -70.7% | HS 578T breast -8.13% | NCI/ADR-RES ovarian -10.9% and -12.5%
-8.61% (active) and 23.9% (inactive): SR leukemia

CC1=C(/C=C/C(C)=C/C=C/C(C)=C/C(=O)Nc2ccc(O)cc2)C(C)(C)CCC1
inactive: OVCAR-8 ovarian 65.9% | OVCAR-5 ovarian 89.9% | OVCAR-4 ovarian 44.3% | OVCAR-3 ovarian 27.8% | HS 578T breast 63.3% | NCI/ADR-RES ovarian 39.1%
active: SR leukemia -4.85% | IGROV1 ovarian -0.235%
